APP 5UTR inh = APP translation inhibition; SH-SY5Y APP 5'UTR-luciferase reporter, luminescence; inhibition, % at 2 µM; 0.82% of 190,000 active; AID 1285;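 active = inhibition above a set limit, derived from the sample mean plus 3 SD, cut at about 45% in these data; inconclusive = one replicate passes the limit while the other fails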
aSyn 5UTR inh = MLPCN primary screen, SNCA 5' untranslated region; 0.82% of 300,000 active; alpha-synuclein 5'UTR reporter, inhibitor activity; inhibition, % (tested at 7.5 µM); in the data active = inhibition above about 60%; inconclusive = no clear call, values can overlap the other calls;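 note: H4 neuroglioblastoma cells stably carrying SNCA 5'UTR luciferase fusion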
KLF5 inh = suppresses KLF5 promoter-driven expression | 0.23% of 290,000 active | inhibition, % at 5 µM | DLD-1 KLF5 promoter-luciferase reporter, luminescence;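 active = inhibition above a per-plate limit of that plate's mean compound inhibition plus 3 SD, cut at about 60% in these data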;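 note: higher means less KLF5 promoter-driven luciferase light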
IEC-6 tox-1 = counter-screen for KLF5 inhibitors: cytotoxicity in IEC-6 cells; IEC-6 cytotoxicity, luminescence viability; inhibition, % at 5 µM; 0.78% of 290,000 active; AID 1825; in the data active = inhibition above about 22%
BaF3 tox = reduces parental Ba/F3 cell viability, JAK2V617F counter-screen; CellTiter-Glo ATP luminescence; inhibition, % at 5.6 µM; 1.1% of 220,000 active;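 active = inhibition above a per-campaign cutoff, the mean inhibition of all tested compounds plus 3 SD, cut at about 27% in these data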
Ba/F3 V617F tox = lowers viability of Ba/F3 cells expressing EpoR and JAK2V617F; ATP luminescence; 1.1% of 220,000 active; inhibition, % at 5.6 µM;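 active = inhibition above the campaign mean plus 3 SD over all tested compounds, cut at about 24% in these data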;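 note: cytokine-independent growth of Ba/F3 cells driven by EpoR plus mutant JAK2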
KLF5 inh confirm = KLF5 inhibition, confirmation assay; shares compounds with KLF5 inh; DLD-1 KLF5 promoter firefly luciferase reporter, luminescence; inhibition, % at 4 µM; 79% of 610 active; AID 1834;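 active = inhibition above a set limit taken from the earlier primary screen, cut at about 63% in these data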
IEC-6 tox-2 = rat IEC-6 cytotoxicity, KLF5 inhibitor counter-screen | inhibition, % at 4 µM | 56% of 610 active | AID 1905 | shares compounds with KLF5 inh | IEC-6 rat intestinal cells, viability luminescence; in the data active = inhibition above about 23%;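 note: cells exposed to compounds for 48 hours before viability read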
Large screens that a line does not name were inactive (follow-up assays come after a bar, where shown). This is a sample that favours compounds with a hit; in the whole collection about 2.2% have one here.

O=C(O)CSCC(=O)Nc1ccc(C2CCCCC2)cc1	APP 5UTR inh 68, aSyn 5UTR inh 108, KLF5 inh 75 | KLF5 inh confirm 77 | IEC-6 tox-2 inactive
COC(=O)c1ccc2nc(Nc3nc4ccc(F)cc4s3)sc2c1	aSyn 5UTR inh 75, KLF5 inh 94 | KLF5 inh confirm 101 | IEC-6 tox-2 inactive
O=C(Nn1c(SCc2cccc([N+](=O)[O-])c2)nc2ccccc2c1=O)c1ccccc1	none
O=C(CN1CCN(Cc2ccccc2Cl)C1=O)N1CCCCCC1	none
CCCCC(=O)NC(c1ccc(C(C)C)cc1)c1ccc2cccnc2c1O (configuration not stated)	aSyn 5UTR inh 112, KLF5 inh 69 (no result: APP 5UTR inh, BaF3 tox, Ba/F3 V617F tox) | KLF5 inh confirm 80 | IEC-6 tox-2 46
COc1ccc(/C=N\NC(=O)c2c(C)nc3ccc(Br)cn23)cc1	APP 5UTR inh 89, aSyn 5UTR inh inconclusive, KLF5 inh 65, IEC-6 tox-1 47, BaF3 tox 72, Ba/F3 V617F tox 73 | KLF5 inh confirm 75 | IEC-6 tox-2 53
CCOc1ccc2c(c1)sc(N)[n+]2Cc1cc(C)cc2cccnc12	APP 5UTR inh 94, KLF5 inh 76, IEC-6 tox-1 76, BaF3 tox 80, Ba/F3 V617F tox 86 | KLF5 inh confirm 73 | IEC-6 tox-2 67
Cc1ccc(-c2csc3nc4cc(C(N)=O)ccc4c(=O)n23)cc1	none (no result: APP 5UTR inh, KLF5 inh, IEC-6 tox-1, BaF3 tox, Ba/F3 V617F tox)
O=C(O)Cn1c2c(c3ccccc31)CSc1ccc(Cl)cc1-2	none (no result: APP 5UTR inh, BaF3 tox, Ba/F3 V617F tox)
CCOC(=O)C1CCN(S(=O)(=O)c2ccc(-c3ccccn3)s2)CC1	none (no result: APP 5UTR inh)
CC1(C)N=C(N)N=C(N)N1c1ccc(OCCCOc2ccccc2)c(Cl)c1	aSyn 5UTR inh 78, KLF5 inh 77, IEC-6 tox-1 82, BaF3 tox 102, Ba/F3 V617F tox 97 (no result: APP 5UTR inh) | KLF5 inh confirm 73 | IEC-6 tox-2 66
CCCCN1C=CC(=C2C(=O)c3ccccc3C2=O)C=C1	APP 5UTR inh 58, aSyn 5UTR inh 98, KLF5 inh 95 | KLF5 inh confirm inactive | IEC-6 tox-2 inactive
CCCn1c(C)cs/c1=N\C(=S)Nc1ccccc1	KLF5 inh 118 | KLF5 inh confirm inactive | IEC-6 tox-2 inactive
O=C(Nc1ccccc1)Nc1cc([N+](=O)[O-])ccc1F	none
O=C(NC1=NCCS1)C1COc2ccccc2O1 (configuration not stated)	aSyn 5UTR inh 98, KLF5 inh 69 | KLF5 inh confirm 71 | IEC-6 tox-2 inactive
O=C(Nc1nc2ccc(F)cc2s1)C1=COCCO1	none (no result: APP 5UTR inh, KLF5 inh, IEC-6 tox-1, BaF3 tox, Ba/F3 V617F tox)
O=C(O)c1ccc(-c2ccc(-c3ccccc3)cc2)s1	aSyn 5UTR inh 64, KLF5 inh 90 (no result: APP 5UTR inh, BaF3 tox, Ba/F3 V617F tox) | KLF5 inh confirm 92 | IEC-6 tox-2 inactive
Cc1nc(N/N=C/c2ccccn2)sc1C	KLF5 inh 79 (no result: aSyn 5UTR inh) | KLF5 inh confirm 78 | IEC-6 tox-2 inactive
CCCOc1ccccc1C1CC(=O)Nc2cc3c(cc21)OCCO3 (configuration not stated)	APP 5UTR inh 94, aSyn 5UTR inh 103, KLF5 inh 66, IEC-6 tox-1 81, BaF3 tox 77, Ba/F3 V617F tox 77 | KLF5 inh confirm 83 | IEC-6 tox-2 64
COc1ccc(S(=O)(=O)Nc2cccc(-c3ccc4nncn4n3)c2)cc1F	APP 5UTR inh 63, KLF5 inh 70, IEC-6 tox-1 59, BaF3 tox 79, Ba/F3 V617F tox 81 | KLF5 inh confirm 81 | IEC-6 tox-2 34
Cc1ccc(-c2nn3nnnc3c3ccccc23)cc1C	none
COc1ccc(C(=O)/C=C/C(=O)N(Cc2ccccc2OC)C(C(=O)NC2CCCCC2)c2ccncc2)c(O)c1 (configuration not stated)	none
COc1cc(/C=N/NS(=O)(=O)c2ccc3ccccc3c2)ccc1OCc1ccc(C(=O)O)cc1	aSyn 5UTR inh 84, KLF5 inh 65 (no result: APP 5UTR inh) | KLF5 inh confirm inactive | IEC-6 tox-2 inactive
CCCc1nc2c(=O)n(C)c(=O)nc-2n(C)n1	KLF5 inh 72, BaF3 tox 85, Ba/F3 V617F tox 73 (no result: aSyn 5UTR inh) | KLF5 inh confirm 112 | IEC-6 tox-2 49
CC1CCN(CC(O)COc2cccc(F)c2)CC1 (configuration not stated)	none (no result: APP 5UTR inh)
O=c1cc(-c2ccccc2)[nH]c2ccccc12	APP 5UTR inh 94, aSyn 5UTR inh 68, KLF5 inh 65, IEC-6 tox-1 84, BaF3 tox 79, Ba/F3 V617F tox 82 | KLF5 inh confirm 83 | IEC-6 tox-2 57
Cc1ccc(-n2nnc(-c3nccs3)n2)cc1	aSyn 5UTR inh 95, KLF5 inh 63 | KLF5 inh confirm 64 | IEC-6 tox-2 inactive
COc1ccc(CC(=O)Nc2c3c(nn2-c2ccccc2C)CS(=O)C3)cc1 (configuration not stated)	none
COc1cc(/C=N/O)ccc1OCc1ccc(C(=O)O)cc1	APP 5UTR inh 82, aSyn 5UTR inh 116, KLF5 inh 84 | KLF5 inh confirm 95 | IEC-6 tox-2 inactive
O=C(CC1CCCCC1)NCc1ccc(Cl)cc1	none (no result: APP 5UTR inh, BaF3 tox, Ba/F3 V617F tox)
CCCC(=O)NC(c1ccc(OC)cc1)c1ccc2cccnc2c1O (configuration not stated)	APP 5UTR inh 82, aSyn 5UTR inh 129, KLF5 inh 90, IEC-6 tox-1 38, BaF3 tox 66, Ba/F3 V617F tox 54 | KLF5 inh confirm 96 | IEC-6 tox-2 92
COc1ccc(C2Oc3ccccc3C3=C2C(c2cccs2)n2ncnc2N3)cc1 (configuration not stated)	none
O=C(N/N=C(\Cc1ncc[nH]1)c1ccccc1)c1ccncc1	none
CCN(CC)c1ccc(/C=N/NC(=O)c2cccc(S(=O)(=O)Nc3ccccc3OC)c2)c(O)c1	APP 5UTR inh 70, aSyn 5UTR inh 95, KLF5 inh 74, IEC-6 tox-1 31 | KLF5 inh confirm 79 | IEC-6 tox-2 33
Cc1cccc(NC(=O)C2CC3CCC2C3)c1C (configuration not stated)	none (no result: APP 5UTR inh, KLF5 inh, IEC-6 tox-1, BaF3 tox, Ba/F3 V617F tox)
COc1ccc2[nH]c(C(=O)N/N=C/c3ccc(O)cc3O)cc2c1	KLF5 inh 84 (no result: APP 5UTR inh, BaF3 tox, Ba/F3 V617F tox) | KLF5 inh confirm 83 | IEC-6 tox-2 32
OC1(c2cccs2)CN(c2ccccc2)C2=[N+]1CCCC2 (configuration not stated)	none
CCCCCCCCCCCCOC(=O)C[N+](C)(C)C	none (no result: APP 5UTR inh)
CN(C(=O)COC(=O)/C=C/c1cccc([N+](=O)[O-])c1)C1CCS(=O)(=O)C1 (configuration not stated)	KLF5 inh 83 (no result: APP 5UTR inh) | KLF5 inh confirm 97 | IEC-6 tox-2 inactive
CC(C)Oc1ccccc1C1CC(=O)Nc2cc3c(cc21)OCO3 (configuration not stated)	APP 5UTR inh 92, aSyn 5UTR inh 91, KLF5 inh 87, IEC-6 tox-1 84, BaF3 tox 75, Ba/F3 V617F tox 73 | KLF5 inh confirm 83 | IEC-6 tox-2 64
O=C(Nc1nc2cc3c(cc2s1)OCCO3)C1=COCCO1	aSyn 5UTR inh 99, KLF5 inh 96 (no result: APP 5UTR inh) | KLF5 inh confirm 92 | IEC-6 tox-2 inactive
COc1cccc(NC(=O)Nc2cccc(C(=O)O)c2)c1	APP 5UTR inh 51, KLF5 inh 76 | KLF5 inh confirm 65 | IEC-6 tox-2 inactive

Compound activity: PubChem, several laboratories
